For one test, the target named is NTM. In words: pooled miR-30 sensor sort-seq; sequence = guide strand. To be noted: shRNA.
As to TCTGTCTGCACCGAGCAGGTGT, the sensor-assay potency score (higher = more potent) was -0.506. Still for that read-out and setting: with TTCTTTCCTTCAATCAGTCTTT the figure was -0.442; with TTTGTCATCCTTGTACCACTGG, 0.733. On the same count and under the same terms, with TTGAAGAAGATGAGTTTTGAGA the figure was -0.515. On the same count and under the same terms, with TTGTCTGTCTGCACCGAGCAGG the figure was -0.782; with TTGGCTTCTGAAATGTATGGTG, 0.211.

Consider TTGCTCAGAAGGACCACGCGAG, for which the sensor-assay potency score (higher = more potent) was -0.271.

As for AATCAGTCTTTTGTCATCCTTG, the sensor-assay potency score (higher = more potent) is -0.561. As for TTGCACAATGAGGTGGACCCTA, the sensor-assay potency score (higher = more potent) is -0.498.

Another test addresses NTRK2. The description is as above. To be noted: shRNA.
TATGAAACAAAACAAAACCTTT yielded a sensor-assay potency score (higher = more potent) of -1.09. Take TATTAGGAACCGGATCACCTGC: the sensor-assay potency score (higher = more potent) is -1.01. Still for that read-out and setting: to TATAGAACCACTGAAGCGCTGG belongs 0.358; to TCGTTGATGATTTCTAACCTTT, -0.793; to TTTAGTACAGATGTATTTGGAC, -0.241. Still for that read-out and setting: to TTCACTGCCACCAAGATCTTGT belongs 0.258; to TTGTTTGACAGCTGGTACCAGG, -0.771; to TTGCCTTTCACAGTGAATGGAA, 0.0334. The same measure, in the same setting: with TTTATCAGTGACGTCTGTGGAA the figure was -0.0514; with TTGATGTGCTGAACAAATGTGT, 0.264; with TTTCCTAGACAAACTCGTCAGT, -0.24. The sequence TTCAACATCATCTTCGTTGATG had a sensor-assay potency score (higher = more potent) of -0.198.

The record behind these values is the OligoGym collection.
Also: reference of the scale not given here.
